# Compound activity from PubChem.
# HP1b chromo inh: HTS for Inhibitors of HP1-beta Chromodomain Interactions with Methylated Histone Tails; Chromobox protein homolog 1 (Homo sapiens), P83916; AlphaScreen HP1-beta / biotin-H3K9me3 peptide binding; Potency, µM (top dose mostly 114 µM), for inactives: top-dose activity change, negative = inhibition, hits mostly inhibitors; 0.56% of 390,000 active; note: potency is the fitted concentration of half-maximal effect; nearly all actives have a fitted effect of over 70% in size
# Target sequence (P83916 whole entry, looked up): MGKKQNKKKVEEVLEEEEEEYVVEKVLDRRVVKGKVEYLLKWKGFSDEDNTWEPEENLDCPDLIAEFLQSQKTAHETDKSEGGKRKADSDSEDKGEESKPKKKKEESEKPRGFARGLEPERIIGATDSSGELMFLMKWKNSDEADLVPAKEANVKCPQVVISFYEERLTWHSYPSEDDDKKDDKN
#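 HP1-beta protein (50 nM final) preincubated 30 min at room temperature with biotinylated H3(1-18)K9me3 peptide (50 nM) in PBS pH 7.4, 0.01% Tween-20, then compound added for 30 min. AlphaScreen streptavidin donor/nickel chelate acceptor beads (10 ug/mL final), 30 min dark, luminescence read.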
# BAZ2B block: qHTS Assay for Inhibitors of BAZ2B | Bromodomain adjacent to zinc finger domain protein 2B (Homo sapiens), Q9UIF8 | AlphaScreen BAZ2B-H3K14Ac peptide displacement | Potency, µM (series often up to 114 µM), without a hit: at the top dose activity change, negative = inhibition, usual class: inhibitors | 4.4% of 360,000 active | AID 504333, 2011; note: potency is the fitted concentration of half-maximal effect; % is set by controls: 0 for no effect and ±100 for the full control effect; nearly all actives have a fitted effect of over 60% in size
#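 BAZ2B (50 nM) with biotin-H3(5-23)K14Ac peptide (50 nM) in PBS pH 7.4, 0.01% Tween-20, preformed 30 min, then compound 30 min at room temperature; top concentration 110uM. AlphaScreen streptavidin donor/nickel chelate acceptor beads (10 ug/mL final), 20 min dark, signal read.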
# G9a block: qHTS Assay for Inhibitors of Histone Lysine Methyltransferase G9a. Potency, µM (doses to about 102 µM), without a hit: at the highest dose activity, negative = inhibition, most hits filed as inhibitors. 8.8% of 350,000 active. G9a H3K9 monomethylation, AlphaScreen, 2 h; note: potency is the fitted concentration of half-maximal effect; % is set by controls: 0 for no effect and ±100 for the full control effect; nearly all actives have a fitted effect of over 75% in size
#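 Step 1: enzyme (final 20 nM) with compound, 15 min RT. Step 2: substrate peptide 500 nM and SAM 20 uM, 2 h RT. Step 3: anti-H3K9me1 antibody and AlphaScreen beads, 10 min, then plate read.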
# PI5P4K alpha inh: qHTS for Inhibitors of phosphatidylinositol 5-phosphate 4-kinase (PI5P4K); Phosphatidylinositol 5-phosphate 4-kinase type-2 alpha (Homo sapiens), P48426; PI5P4Kalpha enzyme, ADP-Glo luminescence, 60 min; hits give low values; max response, %; 1.2% of 330,000 active; AID 652105, 2013; active = max response of -50% or lower; inconclusive = between -30% and -50%; inactive = -30% or higher; note: value at the top dose of about 77 µM; % is set by controls: 0 for no effect and ±100 for the full control effect
#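 ADP-Glo luminescence end-point read after a 60 min room-temperature kinase reaction of PI5P4Kalpha plus substrate, initiated with ATP at 5 microM final. Buffer: 0.038 M HEPES pH 7.4, EGTA, 0.1% CHAPS, 5% DMSO.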
# JMJD2A Tudor: qHTS Assay for Inhibitors of JMJD2A-Tudor Domain. AlphaScreen JMJD2A-Tudor / H3K4me3 peptide binding. Lysine-specific demethylase 4A (Homo sapiens), O75164. 4.4% of 390,000 active. Potency, µM (top dose mostly 114 µM), without a hit: top-dose activity change, negative = inhibition, hits mostly inhibitors; note: potency is the fitted concentration of half-maximal effect; % is set by controls: 0 for no effect and ±100 for the full control effect; nearly all actives have a fitted effect of over 50% in size
# PLK1 PBD inh: qHTS for Inhibitors of PLK1-PDB (polo-like kinase 1 - polo-box domain): Primary Screen; Serine/threonine-protein kinase PLK1 (Homo sapiens), P53350; Plk1 PBD binding of FITC phosphopeptide, fluorescence polarization; Potency, µM, for the others: max response, negative = inhibition, actives largely listed as inhibitors; 2.8% of 360,000 active; note: potency is the fitted concentration of half-maximal effect; series mostly up to about 57 µM; % is set by controls: 0 for no effect and ±100 for the full control effect; nearly all actives have a fitted effect of over 65% in size
# Target sequence (P53350 whole entry, looked up, the tested form may be a part): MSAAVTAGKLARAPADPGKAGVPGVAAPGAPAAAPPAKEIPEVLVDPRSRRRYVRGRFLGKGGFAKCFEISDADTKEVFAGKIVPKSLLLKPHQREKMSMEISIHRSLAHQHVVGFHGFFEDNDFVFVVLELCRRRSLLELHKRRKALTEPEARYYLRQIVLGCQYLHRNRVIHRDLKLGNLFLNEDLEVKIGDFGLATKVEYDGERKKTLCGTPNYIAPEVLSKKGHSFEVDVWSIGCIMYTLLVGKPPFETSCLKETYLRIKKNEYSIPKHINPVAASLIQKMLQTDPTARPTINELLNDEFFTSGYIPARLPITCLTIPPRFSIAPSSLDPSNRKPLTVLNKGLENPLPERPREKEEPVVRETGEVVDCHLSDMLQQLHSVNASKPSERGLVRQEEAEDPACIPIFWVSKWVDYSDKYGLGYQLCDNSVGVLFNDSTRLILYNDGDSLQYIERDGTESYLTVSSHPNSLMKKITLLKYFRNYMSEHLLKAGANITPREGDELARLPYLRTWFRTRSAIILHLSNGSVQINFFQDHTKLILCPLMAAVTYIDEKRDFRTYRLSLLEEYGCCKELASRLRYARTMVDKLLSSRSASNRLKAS
# Active calls of the source: *; ? = inconclusive; . = no result shown; [ ] = remark or other dose. Rows were chosen to be rich in hits. Some 12% of all compounds tested hit in one or more screens of this group. Unless noted, calls come from the whole dose curve; as a rule, active = well fitted curve in the direction sought with a large enough effect; inconclusive = small, poorly fitted or top-dose-only effect, or another doubt; inactive = no such curve, though single readings can be large; an effect the other way counts as inactive or inconclusive.
SMILES,HP1b chromo inh,BAZ2B block,G9a block,PI5P4K alpha inh,JMJD2A Tudor,PLK1 PBD inh
O=C(O)c1cc(N2CCCCC2)nc2ccccc12,46.9%,.,.,-0.4,-4.8%,-4.9%
c1ccc(-n2nc3c(ccc4cnnc43)[nH]2)cc1,-6.5%,50.1µM*,17.8µM*,0.5,16.4%[11.4 µM],-29.9%
Cc1cc(C)cc(NC(=O)C2CCC(CNC(=O)[C@@H]3Cc4ccccc4CN3)CC2)c1 (stereo partly drawn),19.3%[57 µM],-15.6%[57.1 µM],-4.4%,0.5,-3.3%,-23.5%
CCCCN(CC)CCCNC(=O)c1sc2nc3n(c(=O)c2c1C)CCCCC3,28.5%,-4.1%,8.91µM*,.,-7.9%,.
COc1cc(N2CCCC2)c(OC)cc1/C=C(/C#N)c1ccc(F)cc1,39.8µM*,15.8µM*,1.58µM*,-2.7,31.6µM*,7.3%
COc1ccc(C2/C(=C(\O)c3ccc4c(c3)OCCO4)C(=O)C(=O)N2Cc2cccnc2)cc1OC (stereo not drawn),8.6%,-29.9%,?,6.4,-22.8%,-7.0%
Cc1ccc(S(=O)(=O)CCC(=O)Nc2ccc(Br)cc2C)cc1,-13.6%,6.6%[57.1 µM],?,.,-12.9%,.
C[C@@H](CCc1ccccc1)NC[C@H](O)c1ccc(O)c(C(N)=O)c1,.,.,-5.8%[12.7 µM],.,.,.
CC1CCC(NC(=O)c2ccc3snnc3c2)CC1 (stereo not drawn),33.1%,1.1%,24.3%,4.0,6.2%,-6.4%
CCN(CC)S(=O)(=O)c1cccc2cc(C(=O)O)c(O)cc12,38.7%,-7.1%,?,-67.1*,-19.9%,-6.8%
CCn1cc(C(=O)OCC(=O)Nc2cccc(C(C)=O)c2)c(=O)c2ccc(C)nc21,8.1%,-1.3%,-5.8%[59 µM],.,-11.3%,.
Cc1ccc2[nH]c(C)c(CC(=O)NCc3ccccc3)c2c1,7.3%,-33.5%,6.9%,-5.5,?,-17.3%
O=C(Nc1nc(-c2cccs2)cs1)c1cccc(S(=O)(=O)N2CCCCC2)c1,23.1%,?,12.6µM*,1.1,-29.3%,-9.9%
CN(C(=O)c1cc(-c2ccccc2O)on1)c1ccccc1,8.5%,-17.0%,-6.6%[59 µM],.,-33.4%,.
COc1ccc(C(=O)Nc2ccccc2C(=O)N2CCCCCC2)cc1OC,13.7%,1.5%,10.6%,-0.1,-9.7%,-7.8%
Cn1c(Cc2ccccc2)nnc1SCC(=O)NC1CC1,18.1%,7.9%,9.5%,-5.4,-10.7%,-4.7%
O=C(Nc1ccccc1C(=O)N1CCCCC1)NC1CCCCC1,-3.4%,0.6%,.,1.4,79.4µM*,21.2µM*
Cc1nc2scc(-c3ccccc3)c2c(=O)n1N,-0.7%,3.0%,2.6%[59 µM],-5.0,-20.4%,-2.8%
Cc1ccc(NC(=O)CS(=O)c2ccccc2N)c(C)c1 (stereo not drawn),4.7%,-16.8%,39.8µM*,0.9,-10.3%,-11.1%
CC(=O)c1c2c3c(c(Br)ccc3n(C)c1=O)C(=O)c1ccccc1-2,-20.5%[57 µM],?,.,-14.3,-35.8%,-19.0%
CC(=O)Nc1ccc(NC(=O)COC(=O)/C=C/c2ccc3c(c2)OCO3)cc1,40.7%,-4.2%,?,4.0,-0.7%,9.9%
Cc1ccccc1NC(=S)c1ccc2ccccc2n1,36.5%,10µM*,11.2µM*,1.8,-13.7%,2.67µM*
CCCCn1c(N)c(N(CCOC)C(=O)C2CC(=O)N(c3ccc(CC)cc3)C2)c(=O)[nH]c1=O (stereo not drawn),45.1%,0.7%,-6.4%[12.7 µM],5.7,-6.0%,-13.1%
c1ccc(COc2ncnc3c2ncn3CCCNCc2cccs2)cc1,.,.,.,0.9,.,1.9%
CCOC(=O)c1nn(-c2ccccc2C)c(=O)c2c(N)scc12,-16.2%,79.4µM*,3.16µM*,?,17.8µM*,-14.2%
SMILES,HP1b chromo inh,BAZ2B block,G9a block,PI5P4K alpha inh,JMJD2A Tudor,PLK1 PBD inh
O=C1N(Cc2cccc(Cl)c2)C[C@@H]2C[C@@H](c3cccc4ncccc34)N3CCC[C@@]123,19.3%,3.0%,1.5%,-4.9,-19.9%,1.6%
O=C1CN(C(=O)CSc2ccccn2)c2ccccc2N1,24.3%,.,.,-0.3,1.4%,-8.3%
COc1cc(Nc2nn(-c3ccc(OC(F)(F)F)cc3)nc2C(C)=O)cc(OC)c1,36.2%,-2.6%,1.7%[59 µM],.,-7.9%,.
COc1ccc(-c2nc3cnc(N4CCOCC4)nc3n(CCc3ccccc3)c2=O)cc1,.,.,38.5%[0.501 µM],.,.,.
COc1ccc(S(=O)(=O)c2c(Nc3ccccc3F)sc(C(=O)c3cccc(OC)c3)c2N)cc1,7.0%[57 µM],-21.8%,6.2%[59 µM],.,?,.
CCC(C(=O)Nc1cc(C)ccc1C)n1c(=O)c(C(F)(F)F)nc2ccccc21 (stereo not drawn),22.1%,-3.5%,-5.4%[59 µM],.,-14.3%,.
Clc1ccc2nc(CN3CCCCC3)cn2c1,30.5%,8.3%,50.1µM*,.,-3.7%,-8.4%
CC1C=CCC2C(=O)N(c3cccc(C(=O)Nc4ccc(Br)cc4)c3)C(=O)C12 (stereo not drawn),11.2%,-7.1%,.,14.7,-14.7%,-12.4%
CC1CCC(NC(=O)Nc2cccs2)CC1 (stereo not drawn),-2.9%,5.0%,?,.,-12.1%,-18.0%
CC1CCC/C(=N\Nc2ccc(Cl)c(C(=O)O)c2)C1 (stereo not drawn),5.1%,-36.7%,7.94µM*,-9.7,79.4µM*,-24.8%
O=[N+]([O-])c1ccccc1N/N=C/c1c[nH]c2ccccc12,12.6µM*,10µM*,?,11.7,11.2µM*,1.6%
CCOC(=O)CCNCc1ccc(OC)c(OC)c1,13.7%,3.4%,4.8%[12.7 µM],-30.0,-15.4%[11.4 µM],23.8µM*
O=C(/C=C/c1ccco1)N1CCN(c2ccc(F)cc2)CC1,-6.3%,-28.3%,?,-3.4,-21.6%,-1.2%
COCCCOc1cc(NCc2ccccc2)c2ncn(C(C)C)c2c1,-34.1%,.,.,8.5,56.2µM*,-4.8%
Cc1ccccc1OCCCCn1nnc2sc3c(c2c1=O)CCC(C)C3 (stereo not drawn),117.7%,35.2%,?,.,55.0%,.
O=C(NCCc1ccc(Cl)cc1)C1CCC(=O)N1C1CCCC1 (stereo not drawn),20.6%,-36.9%,44.7µM*,.,1.7%,-3.7%
O=C(CN1C(=O)c2ccc([N+](=O)[O-])cc2C1=O)Nc1nccs1,12.5%,-32.1%,50.1µM*,10.5,-13.7%,-8.4%
Oc1ccccc1N=Cc1c(O)ccc2ccccc12,-3.5%,11.2µM*,7.94µM*,-8.6,?,37.2%
